Active and inactive are the calls of the source. The rule behind the calls is not given here.
Target: Estrogen receptor (Homo sapiens) (UniProt P03372)
Experiment: displacement of fluorescent estrogen from ERalpha – cell-based, Cos7 ERalpha-GFP, flow cytometry, primary screen (AID 1211);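 note: 0% = DMSO vehicle wells and 100% = no E2-Alexa633 signal left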
Details: fluorescent ligand competition, stronger effect = higher value

Estrogen receptor (Homo sapiens), sequence (P03372 whole entry, looked up): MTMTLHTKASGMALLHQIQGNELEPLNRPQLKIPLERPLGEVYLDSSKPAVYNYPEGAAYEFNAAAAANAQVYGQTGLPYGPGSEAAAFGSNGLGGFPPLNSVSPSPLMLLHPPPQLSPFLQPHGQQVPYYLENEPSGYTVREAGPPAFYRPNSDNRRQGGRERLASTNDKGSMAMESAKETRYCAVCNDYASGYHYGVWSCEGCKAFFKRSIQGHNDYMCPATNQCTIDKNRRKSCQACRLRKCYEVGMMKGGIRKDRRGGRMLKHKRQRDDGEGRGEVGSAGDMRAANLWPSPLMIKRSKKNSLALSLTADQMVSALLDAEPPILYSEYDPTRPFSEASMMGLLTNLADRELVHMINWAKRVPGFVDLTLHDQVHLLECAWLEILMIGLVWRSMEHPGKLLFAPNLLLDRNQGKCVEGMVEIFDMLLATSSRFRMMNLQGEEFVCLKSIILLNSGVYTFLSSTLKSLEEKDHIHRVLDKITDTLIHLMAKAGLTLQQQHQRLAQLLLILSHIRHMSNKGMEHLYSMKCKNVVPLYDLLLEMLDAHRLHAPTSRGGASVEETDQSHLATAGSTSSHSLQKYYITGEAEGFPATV

Structure (SMILES)	inhibition of ligand binding (at 10 µM)	inhibition of ligand binding (binding inhibition, at 0.1 µM) [%]
Nc1ccc(-c2cc(-c3cccc(N)c3)nc(-c3ccccc3)n2)cc1	42% (inactive)	2
CC(=O)OC1CC(C)(C)N(OC(=O)c2ccc(N)cc2)C(C)(C)C1	6% (inactive)	7
Nc1ccc2nc(CN3CCOCC3)[nH]c2c1	42% (inactive)	41
O=C1C2C3C=CC(C3)C2C(=O)N1c1cccc2cccnc12 (stereo not given)	4% (inactive)	57
COc1ccc(-c2nnc(-c3cc4c(ccc5ccccc54)oc3=O)o2)cc1	58% (inactive)	35
COCCOC(=O)c1[nH]c2c(c1C)C(=O)CC(c1ccco1)C2 (stereo not given)	2% (inactive)	8
CC(=O)N1c2ccc(Cl)cc2C2C=CCC2C1c1cccc2ccccc12 (stereo not given)	0% (inactive)	13
COc1ccc(-c2nnc(SCC(=O)/C(C#N)=C(\C)N)o2)cc1	40% (inactive)	16
CN1CCC(=NNC(=O)c2cn(-c3ccccc3)nc2-c2ccccc2)CC1	3% (inactive)	11
CC(=O)c1ccc2c(c1)C1C=CCC1C(C(=O)O)N2 (stereo not given)	42% (inactive)	39
CCCCN(CCCC)S(=O)(=O)c1ccc(NC(=O)Cc2cccs2)cc1	61% (inactive)	46
COc1cccc2cc3c(=O)n(-c4ccccc4)nc-3oc12	47% (inactive)	23
NC(=O)c1c(NC(=O)c2cc3ccccc3o2)sc2c1CCC2	43% (inactive)	5
CCN(CC)c1ccc2c(c1)oc(=O)c1c(Cl)cc(=O)oc12	23% (inactive)	4
O=c1cc(O)c2sc(Nc3ccc(F)cc3)nc2[nH]1	9% (inactive)	48
